High-throughput results: PubChem, National Center for Advancing Translational Sciences (NCATS)
An excerpt weighted towards active compounds, which were near 7.4% of everything screened.
Luciferase inh – blocks purified firefly luciferase enzyme activity; Potency, µM (top dose mostly 115 µM), hits mostly inhibitors; P08659; actives 2.5% (n = 76,000); AID 1347043; purified P. pyralis luciferase, luminescence, biochemical; note: nearly all actives have a fitted effect of over 65% in size
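Biochemical qHTS: compound (6-point titration) added to 10uM D-luciferin plus 10uM ATP in Tris acetate pH 7.5 buffer with Mg, Tween-20 and BSA, then purified enzyme at 10nM; light output imaged.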
HEK293 tox – cytotoxic compounds in HEK 293 cells | HEK 293 viability, ATP luminescence (CellTiter-Glo), 48-72 h | Potency, µM (doses to about 115 µM), hits mostly inhibitors | actives 6.6% (n = 94,000) | AID 1345083; note: nearly all actives have a fitted effect of over 60% in size
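250 HEK 293 cells/well; compound by pintool; incubated 48 or 72 hr at 37 degree Celsius; CellTiter-Glo added, 10 min RT, luminescence imaged.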
SNCA viab count – cell viability loss counter-screen. Potency, µM (top dose mostly 57.1 µM), usual class: cytotoxic. AID 1671193. actives 0.12% (n = 150,000). HEK-293-SNCA-luc viability, GF-AFC fluorescence, 24 h; note: nearly all actives have a fitted effect of over 30% in size
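Cytotoxicity counterscreen: after 24 h compound treatment of genome-edited SNCA-luciferase HEK-293 cells, live-cell protease substrate GF-AFC read by fluorescence after 30 min; activity scaled between DMSO (0%) and medium-only (-100%), curves Hill-fitted.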
NIH3T3 tox – kills NIH 3T3 cells; NIH 3T3 viability, CellTiter-Glo ATP luminescence, 48-72 h; Potency, µM (highest dose often 96.7 µM), most hits filed as inhibitors; actives 4.3% (n = 94,000); note: nearly all actives have a fitted effect of over 55% in size
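Mouse fibroblast NIH 3T3 cells, 400 per well, received compound via pintool and were incubated for 48 or 72 hr prior to CellTiter-Glo ATP luminescence measurement.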
SNCA expr inhib – SNCA gene expression inhibition; AID 1671194; actives 0.17% (n = 140,000); Potency, µM (doses to about 57.2 µM), most hits filed as inhibitors; HEK-293 SNCA-luciferase knock-in, luminescence, 24 h; note: nearly all actives have a fitted effect of over 45% in size
NPR1 antag – human Npr1 receptor antagonism. P16066. HEK293 hNpr1 GloSensor cGMP, ANP-stimulated luminescence. Potency, µM (highest dose often 46.3 µM), most hits filed as inhibitors. actives 1.6% (n = 76,000); calls by dose curve; note: nearly all actives have a fitted effect of over 60% in size
Target sequence (P16066 whole entry, looked up): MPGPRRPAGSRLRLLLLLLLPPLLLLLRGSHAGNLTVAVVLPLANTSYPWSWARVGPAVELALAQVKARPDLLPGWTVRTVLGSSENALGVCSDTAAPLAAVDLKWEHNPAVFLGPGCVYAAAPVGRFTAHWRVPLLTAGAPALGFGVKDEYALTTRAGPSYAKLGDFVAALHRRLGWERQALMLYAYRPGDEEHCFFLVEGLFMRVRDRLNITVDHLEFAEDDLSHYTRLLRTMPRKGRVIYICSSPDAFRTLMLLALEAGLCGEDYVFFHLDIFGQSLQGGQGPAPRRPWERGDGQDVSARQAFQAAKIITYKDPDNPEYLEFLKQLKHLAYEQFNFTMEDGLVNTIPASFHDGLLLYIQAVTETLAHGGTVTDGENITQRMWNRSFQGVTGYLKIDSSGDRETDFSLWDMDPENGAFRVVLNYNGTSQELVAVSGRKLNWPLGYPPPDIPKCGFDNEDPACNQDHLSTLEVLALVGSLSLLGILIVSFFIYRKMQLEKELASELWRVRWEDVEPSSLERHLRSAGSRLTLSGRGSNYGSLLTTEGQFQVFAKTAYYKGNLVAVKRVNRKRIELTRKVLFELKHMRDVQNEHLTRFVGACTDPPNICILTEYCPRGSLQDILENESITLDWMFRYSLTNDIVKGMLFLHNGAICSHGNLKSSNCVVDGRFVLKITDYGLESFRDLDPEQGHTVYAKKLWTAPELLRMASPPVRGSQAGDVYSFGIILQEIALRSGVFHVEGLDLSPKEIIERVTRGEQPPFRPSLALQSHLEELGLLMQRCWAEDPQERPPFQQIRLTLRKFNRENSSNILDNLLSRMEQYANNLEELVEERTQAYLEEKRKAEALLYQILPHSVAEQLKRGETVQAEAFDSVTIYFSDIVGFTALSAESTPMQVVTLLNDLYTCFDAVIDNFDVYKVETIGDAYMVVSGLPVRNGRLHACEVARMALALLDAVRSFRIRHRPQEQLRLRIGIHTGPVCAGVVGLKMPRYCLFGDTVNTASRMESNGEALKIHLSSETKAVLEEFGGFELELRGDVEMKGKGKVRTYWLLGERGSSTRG
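Compound pre-incubated 30 min at room temperature on GloSensor-loaded HEK293 cells stably carrying hNpr1 and the pGS-40F cGMP biosensor. Stimulation uses hNppA at 0.1 nM final; luminescence is taken at baseline and 20 min post-agonist.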
Large screens that a line does not name were inactive. Unless noted, calls come from the whole dose curve; as a rule, active = well fitted curve in the direction sought with a large enough effect; inconclusive = small, poorly fitted or top-dose-only effect, or another doubt; inactive = no such curve, though single readings can be large; an effect the other way counts as inactive or inconclusive.

COc1ccccc1-c1cc(C(=O)NCCc2ccc(F)cc2)nn2cccc12	HEK293 tox 35µM, NIH3T3 tox inconclusive, SNCA expr inhib inconclusive (no result: Luciferase inh, NPR1 antag)
CCCc1noc(-c2cccn3c(CNC(=O)COc4cccc(C)c4)nnc23)n1	none
O=C(NCC1Cn2cccc2C(=O)N1Cc1ccccc1)C1CCOCC1 (stereo not given)	none
COc1ccccc1Nc1cnc2ccc(-c3cccc(CO)c3)nn12	HEK293 tox inconclusive, SNCA viab count inconclusive, NIH3T3 tox inconclusive, NPR1 antag inconclusive
O=C(NCc1cccnc1)c1ccc(-c2ccc(N3CCSCC3)nc2)cc1	Luciferase inh inconclusive, HEK293 tox 10µM, NIH3T3 tox 4.5µM, NPR1 antag 11µM
CC1CCCN1C(=O)c1cc(-c2cnn(C(C)C)c2)nc2cc(F)ccc12 (stereo not given)	Luciferase inh inconclusive, NIH3T3 tox inconclusive
O=C(Nc1nn(CC(F)(F)F)c2cccc(Oc3cccnc3)c12)c1cocn1	none
CN1CCC2(C1)CN(CC1CC1)c1ccc(C(=O)NCCOc3ccccc3)cc12 (stereo not given)	HEK293 tox 56.2µM, NIH3T3 tox 39.8µM
COCc1ccc2c(c1)c(OC(C)(C)C(=O)NCCCn1ccnc1)nn2Cc1ccccc1	NIH3T3 tox 22µM
COc1ccc(CNC(=O)CC[C@H]2CNC(=O)[C@@H]3[C@@H](CCN3C3CCCCC3)N2C)cc1	none
CCCCCNC(=O)CC(c1cccc(OC)c1OC)c1c[nH]c2c(CC)cccc12 (stereo not given)	HEK293 tox 45µM, NIH3T3 tox inconclusive
Cc1ccc(-c2nc3cnccn3c2NCCC(=O)N(C)C)cc1	SNCA viab count inconclusive
O=C(OCc1ccccc1)N1CCOCC12CCN(Cc1cccs1)CC2	HEK293 tox inconclusive, NIH3T3 tox 28µM, SNCA expr inhib inconclusive
O=C(c1cccc(Cl)c1)N1CCCN(c2ccnc3ccnn23)CC1	HEK293 tox inconclusive, NIH3T3 tox inconclusive (no result: Luciferase inh, NPR1 antag)
Cc1noc(C)c1-c1cc(-c2ccccc2F)cn2cncc12	HEK293 tox 79µM, NIH3T3 tox inconclusive
CNC(=O)[C@@H]1CN(C(=O)c2ccc(F)c(F)c2)C[C@H]1COC	none
COc1cccc(CN2CC[C@@]3(O)CCNC[C@H]3C2)c1OCCCn1ccnc1	none
OCC1(CCOc2ccccc2)CCN(c2nnnn2-c2ccccc2)CC1	HEK293 tox inconclusive, NIH3T3 tox inconclusive
COC(=O)[C@@H]1Cc2ncn(C)c2CN1C(=O)c1ccc(-c2ccccc2)cc1	Luciferase inh inconclusive, HEK293 tox inconclusive
Cn1nc(-c2cccc(F)c2)c(N2CCCCC2)c1NC(=O)Nc1ccccc1	HEK293 tox inconclusive, NIH3T3 tox 28.2µM, SNCA expr inhib inconclusive (no result: Luciferase inh, NPR1 antag)
O=C(NCCC1=CCCCC1)C1CCN(C(=O)c2ncn3c2COC(c2ccc(F)cc2)C3)CC1 (stereo not given)	Luciferase inh 22µM, SNCA viab count inconclusive, SNCA expr inhib inconclusive
N#Cc1ccc(C(=O)NC2CCN(c3cc(-c4ccc(Cl)cc4)[nH]n3)C2)cc1 (stereo not given)	HEK293 tox 45µM, NIH3T3 tox inconclusive, NPR1 antag inconclusive
CCn1c(=N)n(CCOc2ccc(Br)cc2)c2ccccc21	SNCA viab count inconclusive, SNCA expr inhib 25.1µM (no result: Luciferase inh, HEK293 tox, NIH3T3 tox, NPR1 antag)
O=C1NC2(CCCN(C(=O)c3ccc(F)cc3)C2)Oc2ccccc21 (stereo not given)	none
COc1ccc(-c2noc(Nc3cc(OC)c(OC)c(OC)c3)n2)cc1OC	HEK293 tox 22.4µM, SNCA viab count inconclusive, NIH3T3 tox inconclusive
COc1ccc(CN[C@H]2C[C@@H](Cc3cc(CN(C)c4ccccc4)on3)C2(C)C)cc1	HEK293 tox 28.2µM, NIH3T3 tox inconclusive, SNCA expr inhib inconclusive
CCc1ccc(N2CC(c3ncon3)CC2=O)cc1 (stereo not given)	HEK293 tox inconclusive
CN(C)[S+](=O)([O-])c1ccc2c(c1)OCCN(Cc1cccc(Cl)c1)C2	HEK293 tox 79.4µM, NIH3T3 tox inconclusive
CCc1nc2c(c(-c3ccc(O)cc3)n1)CCN(Cc1cccc(C(F)(F)F)c1)CC2	HEK293 tox 44.7µM, NIH3T3 tox 39.8µM, NPR1 antag inconclusive
CC(C)c1ccc(CC(=O)N2CCCc3ncc(C(=O)NCc4ccccc4)cc32)cc1	HEK293 tox 89µM, NIH3T3 tox 89µM
Cc1nc(-c2ccccc2)n(CC(=O)Nc2cccc(C#N)c2)c(=O)c1CCO	HEK293 tox 40µM, NIH3T3 tox inconclusive
O=c1ncn(CC2CC2)c2ccc(-c3ccc4c(c3)OCO4)nc12	Luciferase inh 45µM, NIH3T3 tox inconclusive
COCCNC(=O)C[C@@H]1C[C@H]2O[C@H](CNC3CCNCC3)[C@@H](O)[C@H]2O1	none
Cc1cc2cc(-c3c(C)noc3C)nc(Nc3ccc(Cl)cc3)c2o1	HEK293 tox inconclusive
CC(C)OCCCNC(=O)C1CCCN1c1nccc(Nc2ccccc2F)n1 (stereo not given)	none (no result: Luciferase inh, NPR1 antag)
Cc1ccc(-c2cn3c(n2)CO[C@@H](CNCc2ccccc2Cl)C3)cc1	HEK293 tox 89.1µM, NIH3T3 tox 89.1µM, NPR1 antag inconclusive
COc1cccc(CN2C(=O)OC3(CCN(C(=O)Cc4ccccn4)CC3)C2(C)c2cccnc2)c1 (stereo not given)	NIH3T3 tox 35µM
CCC(=O)N1CCC([C@H]2[C@@H](OC)C(=O)N2C(C)C)CC1	none
O=C(NCCC1=CCCCC1)C1CCN(C(=O)c2ncn3c2COC(c2ccccc2)C3)CC1 (stereo not given)	Luciferase inh 2µM
COc1ccc2[nH]c3c(c2c1)CCNC31CCN(Cc2ccc(C)o2)CC1	HEK293 tox inconclusive, NIH3T3 tox inconclusive, SNCA expr inhib inconclusive
C=CCNC(=O)c1cnn2c1CN([S+](C)(=O)[O-])CC2	none (no result: Luciferase inh, NPR1 antag)
N#Cc1ccc(C(=O)N2CCC3(CC2)NC(=O)N(Cc2ccc(Cl)cc2)C3=O)cc1	HEK293 tox inconclusive, NIH3T3 tox 16µM, NPR1 antag inconclusive
COc1cc2c(cc1OC)CN(C(=O)C[C@@H]1CCNC[C@@H]1Cc1cc(-c3ccccc3)on1)CC2	HEK293 tox 79µM, NIH3T3 tox inconclusive
